Data on 48 compounds can be found in PubChem BioAssay AID2661 (Broad Institute, 2010).

As a reminder, the inhibition is the relative decrease from the control value, in per cent.

The campaign covered roughly 320,000 compounds. About 240 (0.075%) were called active. This is one part of a sample in which actives are shown more often than they occur. Unmarked numbers belong to inactive results.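 How the source made its calls: active means inhibition at or above 25%, using the most active replicate where run in duplicate; inactive means inhibition below 25%.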

Chain of Serine/threonine-protein kinase 33 (Homo sapiens) (Q9BYT3 whole entry, looked up): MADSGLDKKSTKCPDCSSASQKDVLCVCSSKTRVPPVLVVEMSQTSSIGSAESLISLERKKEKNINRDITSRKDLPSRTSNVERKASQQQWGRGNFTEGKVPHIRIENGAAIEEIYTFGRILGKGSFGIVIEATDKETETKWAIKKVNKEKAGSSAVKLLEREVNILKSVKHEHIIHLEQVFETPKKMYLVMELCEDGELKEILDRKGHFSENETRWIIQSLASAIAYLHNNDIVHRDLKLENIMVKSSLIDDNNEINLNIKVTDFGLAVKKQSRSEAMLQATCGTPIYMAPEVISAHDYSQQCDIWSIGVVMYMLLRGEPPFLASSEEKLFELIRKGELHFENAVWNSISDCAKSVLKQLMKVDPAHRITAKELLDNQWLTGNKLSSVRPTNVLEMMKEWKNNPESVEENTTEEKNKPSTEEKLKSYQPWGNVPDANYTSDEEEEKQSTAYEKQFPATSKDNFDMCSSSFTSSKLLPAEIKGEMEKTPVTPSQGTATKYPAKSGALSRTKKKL

The test addresses Serine/threonine-protein kinase 33 (Homo sapiens) (UniProt Q9BYT3). Put plainly: STK33 phosphorylation of MBP blockers – biochemical, ADP-Glo luminescence, homogeneous, cell-free, primary screen (AID 2661). As to conditions: purified STK33, MBP phosphorylation, at 10 µM, hits give high values. For orientation: In ADP-Glo the light output rises with the ADP produced.
`Cn1c(N)c(C(=O)COC(=O)c2cccc(S(=O)(=O)N3CCOCC3)c2)c(=O)n(C)c1=O`: the inhibition is -0.402%.

On to `COc1ccc(C(=O)Nc2cc(S(=O)(=O)N3CCCC3)ccc2Cl)cc1`, for which the inhibition was 0.138%.

`COCC(C)n1c(SCC(=O)NC2CCCCC2C)nc2ccccc2c1=O` (stereo not drawn): the inhibition is 1.21%.

For the compound `COc1ccc(C2(c3ccc(OC)cc3)NC(=O)N(CC(=O)Nc3cc(C)on3)C2=O)cc1`, the inhibition was -0.176%.

For the compound `CC(C)n1cnc2c(NCc3ccccc3)cc(N[C@@H](CO)Cc3ccccc3)cc21`, the inhibition was 0.0472%.

As for `Oc1ccc(N=Cc2c(O)ccc3ccccc23)cc1`, the inhibition is 57.4% (active).

For `CC(C)(C)OC(=O)C[C@H]1C/C=C\C[C@@H](CC(=O)N[C@H](CO)Cc2ccccc2)C(=O)NC[C@@H](c2ccccc2)OC1=O`, the inhibition is -0.103%.

As to `Cc1ccsc1C(=O)NCCc1ccco1`, the inhibition is -0.976%.

As for `Cc1ccc(NS(=O)(=O)c2ccc(C(C)C)cc2)cc1S(=O)(=O)N1CCOCC1`, the inhibition was -3.33%.

Consider `S=C(Nc1cccc(Cl)c1)Nc1ccc2cn[nH]c2c1`, for which the inhibition was 27% (active).

`CN(Cc1ccc(F)cc1)C(=O)CN1C(=O)c2ccccc2S1(=O)=O`: the inhibition is -1.27%.

Regarding `C=CC[C@@H](CC(=O)N[C@H](CO)Cc1ccccc1)C(=O)N[C@@H](COC(=O)[C@@H](CC=C)Cc1ccc(F)cc1)Cc1c[nH]c2ccccc12`, the inhibition was -0.564%.

Consider `CCCCCCSc1ccc([C@@H]2[C@H]3C(=O)N(CC)C(=O)[C@H]3[C@]3(C(=O)OC)CCCCN23)cc1`, for which the inhibition is 1.08%.

On to `CC(Oc1ccc2c(-c3ccccc3)cc(=O)oc2c1)C(=O)NC(Cc1c[nH]c2ccccc12)C(=O)O` (stereo not drawn), for which the inhibition was -3%.

Regarding `CC1Cc2ccccc2N1S(=O)(=O)c1cccc(C(=O)OCC(=O)N2CCOCC2)c1` (stereo not drawn), the inhibition was -1.13%.

With `CSCCC1NC(=O)N(CC(=O)Nc2cccc(S(=O)(=O)N3CCCCCC3)c2)C1=O` (stereo not drawn), the inhibition is -1.42%.

As for `COc1ccccc1N=Cc1c(O)c2ccccc2oc1=O`, the inhibition was -1.49%.

Consider `OCCCNc1nccc(-c2cc(Nc3cccc(Cl)c3)ncn2)n1`, for which the inhibition was 5.41%.

Regarding `O=C(NNC(=O)c1ccc(Cl)nc1)c1ccc(Br)cc1`, the inhibition was -0.906%.

Consider `COc1cc(S(=O)(=O)N2CCN(C(=O)C3CC3)CC2)ccc1NC(C)=O`, for which the inhibition is 0.285%.

In the case of `CC1CCN(C2=NC(=O)/C(=C/c3ccc(O)cc3)S2)CC1`, the inhibition is 25.8% (active).

Take `COc1cc(NC(=O)COC(=O)c2ccc([N+](=O)[O-])s2)cc(OC)c1OC`: the inhibition was -0.723%.

Consider `Cc1ccc(S(=O)(=O)N2[C@@H](c3cccc4ccccc34)C(C(=O)O)=C[C@H]2C(C)(C)C)cc1`, for which the inhibition is -1.33%.

Take `COc1ccc(-c2sc3ccccc3c2-c2ccc(OCCN3CCOCC3)cc2)cc1`: the inhibition was -0.928%.

`COc1ccc(-c2nc3cnccn3c2NC2CCCCC2)cc1-c1cccc(Cl)c1`: the inhibition is 0.0525%.

With `N=c1c2c(-c3ccccc3)c(-c3ccccc3)n(Cc3ccccc3)c2ncn1CCCO`, the inhibition is -0.27%.

With `Cn1cccc1C(=O)OCC(=O)NCCc1ccccc1`, the inhibition is -0.939%.

As to `Cc1ccc(CNC(=O)COC(=O)C2CCC2)cc1`, the inhibition was -0.167%.

For the compound `Cn1nnnc1SCC(=O)Nc1sccc1C(N)=O`, the inhibition was 0.459%.

As to `O=C1N=C(N2CCc3ccccc3C2)S/C1=C\c1ccc(O)cc1`, the inhibition is 11%.

For `COC(=O)[C@]1(Cc2ccccc2)N[C@H](CN(C)S(=O)(=O)c2ccc(F)cc2)[C@@H]2C(=O)N(Cc3ccccc3)C(=O)[C@@H]21`, the inhibition is 0.777%.

Take `CCOC(=O)[C@@H]1[C@H]2COc3ccc(Br)cc3[C@H]2N2C(=O)N(c3ccc(C)cc3)C(=O)[C@@]12C`: the inhibition was -0.0883%.

On to `COc1ccc(S(=O)(=O)N2CCN(c3cnccn3)CC2)cc1`, for which the inhibition was 0.373%.

Turning to `CN1CCN(C(=O)c2ccc(-c3ccc(Br)cc3)o2)CC1`, the inhibition is -1.87%.

As for `O=C(COC(=O)c1ccncc1)Nc1ccc2c(c1)OCO2`, the inhibition was 0.121%.

As to `O=C(COC(=O)c1ccc(O)cc1O)c1ccc2c(c1)OCCO2`, the inhibition was 1.53%.

As for `CC1CCN(C2=NC(=O)/C(=C/c3cn[nH]c3-c3ccccc3)S2)CC1`, the inhibition was 0.902%.

On to `O=[N+]([O-])c1ccc(N=Cc2c(O)ccc3ccccc23)cc1`, for which the inhibition is -0.767%.

On to `COc1ccc(C(=O)C(C)OC(=O)c2cccc(S(=O)(=O)Nc3c(C)n(C)n(-c4ccccc4)c3=O)c2)cc1` (stereo not drawn), for which the inhibition is -0.0798%.

Turning to `Cc1noc(C)c1C(=O)OC(C)C(=O)Nc1ccc2c(c1)OCO2` (stereo not drawn), the inhibition was -2.76%.

In the case of `O=C(Nc1cccc(S(=O)(=O)NC2=NCCC2)c1)c1ccc(F)cc1F`, the inhibition is -1.19%.

For the compound `COc1ccccc1C(=O)OCC(=O)Nc1cccc(S(=O)(=O)NC2=NCCCCC2)c1`, the inhibition is -2.03%.

In the case of `COC(=O)c1ccc(CNC(=O)c2ccc(S(=O)(=O)N3CCCCCC3)cc2)cc1`, the inhibition was -0.472%.

Turning to `O=C(N=C1SC2CS(=O)(=O)CC2N1c1ccccc1)c1ccccc1` (stereo not drawn), the inhibition is 0.811%.

As to `CCN(C(=O)CSc1cccc[n+]1[O-])c1ccccc1`, the inhibition was -2.46%.

For the compound `Cc1ccc(C(=O)OCC(=O)N2CCCCCC2)cc1S(=O)(=O)N1CCOCC1`, the inhibition is -2.28%.

For `CNC[C@@H]1Oc2c(NS(C)(=O)=O)cccc2C(=O)N([C@@H](C)CO)C[C@H]1C`, the inhibition is -0.879%.

Turning to `CCn1c(=O)c([N+](=O)[O-])c(NCc2ccc3c(c2)OCO3)c2ccccc21`, the inhibition was 2.57%.
